Screening results from PubChem.
Pol kappa inh: qHTS for Inhibitors of Polymerase Kappa; DNA polymerase kappa (Homo sapiens), Q9UBT6; Potency, µM (titrated, usually from 107 µM), inactives show at the highest dose activity, negative = inhibition, hits mostly inhibitors; purified Pol kappa, fluorescent DNA synthesis assay, 10 min; actives 0.53% (n = 400,000); AID 588579, 2011; further: on the % scale 0 is the no-effect control and ±100 the full control effect
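Inhibition of 10 nM Pol kappa is measured by a fluorescent read-out at 0 and 10 min following addition of 50 nM substrate (final), with a 15-min room-temperature compound preincubation.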
POLI inh: qHTS for Inhibitors of Polymerase Iota. DNA polymerase iota (Homo sapiens), Q9UNA4. Pol iota fluorescent replication assay, 10 min. Potency, µM (titrated, usually from 115 µM), inactives show top-dose activity, negative = inhibition, hits mostly inhibitors. actives 1% (n = 390,000). AID 588590, 2011
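Fluorescent replication assay read twice, at 0 min and 10 min after adding 50 nM (final) substrate. Enzyme (10 nM) and compounds were first incubated 15 min at room temperature; enzyme-free buffer wells were negative controls.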
TDP1 inh: qHTS Assay for Inhibitors of Tyrosyl-DNA Phosphodiesterase (TDP1); actives 0.28% (n = 350,000); Tyrosyl-DNA phosphodiesterase 1 (Homo sapiens), Q9NUW8; Potency, µM (doses to about 130 µM), for the others: at the highest dose activity change, negative = inhibition, hits mostly inhibitors; AID 485290, 2010; recombinant TDP1, AlphaScreen DNA substrate cleavage; further: on the % scale 0 is the no-effect control and ±100 the full control effect; nearly all actives have a fitted effect of over 40% in size
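Recombinant E. coli-expressed Tdp1 (1 nM) preincubated with compound 15 min at RT, then 5'-biotin/3'-phosphotyrosine-FITC DNA substrate (15 nM) added for 5 min. AlphaScreen beads (10 ug/ml) added, 10 min RT; tyrosine-FITC cleavage read as signal loss.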
POLB inh: qHTS Assay for Inhibitors of DNA Polymerase Beta; actives 1.3% (n = 340,000); Potency, µM (series often up to 114 µM), without a hit: top-dose activity change, negative = inhibition, usual class: inhibitors; Pol beta primer extension/strand displacement, fluorescence kinetic; P06746; further: on the % scale 0 is the no-effect control and ±100 the full control effect
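Enzyme-only controls used 10 nM Pol beta; buffer lacking enzyme served as negative control. Compound preincubated 15 min, then 50 nM substrate added; 0 and 10 min reads at room temperature.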
FEN1 inh: qHTS Assay for the Inhibitors of Human Flap endonuclease 1 (FEN1) | Potency, µM (series often up to 114 µM), for inactives: top-dose activity change, negative = inhibition, most hits filed as inhibitors | actives 0.35% (n = 390,000) | Recombinant FEN1 flap cleavage, fluorescence, 15 min; further: on the % scale 0 is the no-effect control and ±100 the full control effect; nearly all actives have a fitted effect of over 65% in size
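In this screen, 50 nM flap DNA substrate was added to 10 nM FEN1 pretreated with compound for 15 min at room temperature; cleavage was followed with reads at 0 and 15 min, and Hill fitting gave concentration–response parameters.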
Pol eta inh: qHTS for Inhibitors of Polymerase Eta | DNA polymerase eta (Homo sapiens), Q9Y253 | actives 1.2% (n = 390,000) | Potency, µM (top dose mostly 114 µM), for the others: top-dose activity change, negative = inhibition, actives largely listed as inhibitors | recombinant Pol eta, fluorescent DNA replication assay; further: on the % scale 0 is the no-effect control and ±100 the full control effect
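Pol eta at 10 nM preincubated with compounds 15 min at room temperature; reaction started with fluorescent substrate (50 nM final) and read kinetically at 0 and 10 min.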
Active calls of the source: *; u = inconclusive; x = no result shown; [ ] = dose if it differs, or a comment. Only some compounds are listed: those with a hit (about 2.4% of all), similar ones and a draw of the others. The call rests on the fitted dose curve; in most records, active means well fitted curve in the direction sought with a large enough effect; inconclusive means small, poorly fitted or top-dose-only effect, or another doubt; inactive means no such curve, though single readings can be large; an effect the other way counts as inactive or inconclusive. Potency means the concentration at half of the fitted maximal effect.

SMILES	Pol kappa inh	POLI inh	TDP1 inh	POLB inh	FEN1 inh	Pol eta inh
Cc1cc2ccccc2cn1	4%	-12%	x	x	53%	x
CCC(C(=O)NC1C(=O)N2C(C(=O)O)=C(CSc3nnc(C)s3)CSC12)c1ccccc1 (configuration not stated)	-29%	-27%	-6%	x	16%	u
Cc1ccc2ccc3cccc4ccc1c2c34	13%	9%	56µM*	x	9%	-22%
COc1cc(C2Nc3cccc4cccc(c34)N2)ccc1OC(C)=O	-19%	u	-2%	-22%	40µM*	14µM*
O=C1/C(=C/c2ccco2)SC(=S)N1C1CCS(=O)(=O)C1 (configuration not stated)	u	u	-5%	13µM*	-9%	-8%
O=c1[nH]c(Nc2ccc(F)cc2)cc2ccccc12	-6%	7.1µM*	3%	-16%	3%	22µM*
CCCc1nc2sc3c(SCC(=O)NCc4ccco4)ncnc3c2c2c1CCC2	28µM*	u	20µM*	10µM*	u	14µM*
COc1ccc(C2=CC3=CC(=O)C(C)(O)C(=O)C3=CO2)cc1 (configuration not stated)	x	x	9%	x	x	x
CCN(CC)Cc1ccc(Nc2ccnc3cc(Cl)ccc23)cc1O	-15%[60.1 µM]	x	3%	x	x	x
c1cncc(-c2nn3c(Cn4nnc5ccccc54)nnc3s2)c1	-15%	-18%	5%	10%	-3%	-1%
O=C(COc1ccccc1C(=O)Nc1ccccc1F)Nc1ccc(Br)cc1	3%	16%	x	x	3%	x
COc1ccc(-n2[nH]c(C)cc2=O)cc1	-1%	1.1µM*	10%	9%	5%	-11%
N#C/C(=C\c1ccccc1O)C(=O)Nc1cccnc1	-26%	89µM*	1%	3%	-8%	u
CCOC(=O)c1cccc(NS(=O)(=O)c2cc(Br)cc3c2N(C(=O)C2CC2)CC3)c1	0%	7%	6%	6%	8%	-18%
Cc1cncc(C(=O)O)[n+]1[O-]	3%[19.4 µM]	x	x	x	x	x
COC(=O)[C@@H]1C[C@@]2(O)[C@H](O)[C@H](O)[C@H](O)C[C@H]2N1Cc1c(F)cccc1Cl	x	x	-4%	x	x	x
Cc1cccc(N(Cc2cc(=O)[nH]c3ccccc23)C(=O)CCl)c1	-6%	u	x	u	-21%	45µM*
COc1ccc(CN2CC[C@H]3C=CC[C@@H](C(=O)N4CCN(c5ccccc5)CC4)[C@H]3C2=O)cc1OC	14%	11%	x	x	-14%	x
CCOC(=O)C1Nc2ccc(C(=O)O)cc2C2C=CCC12 (configuration not stated)	10µM*	u	x	16µM*	20µM*	2.8µM*
CC(=O)Nc1ccc(N=Cc2c(O)c3ccccc3oc2=O)cc1	2%	-31%	x	3%	-12%	8%
CC(C)C[C@@H](CC(=O)N[C@@H](CCC(=O)O)CC(=O)O)NC(=O)[C@@H]1CNCC[C@H]1NC(=O)C[C@H](CCCN)NC(=O)C[C@H](Cc1c[nH]c2ccccc12)NC(=O)[C@@H]1CCCC[C@H]1N	x	x	4%	x	x	x
Cc1ccc(/C=C2/Sc3ccc(C(=O)NCc4ccccn4)cc3NC2=O)cc1	1%	u	32µM*	u	-26%	u
COC(=O)CCC(=O)OC1(C)C(=O)C=C2C=C3CCCN3C=C2C1=O (configuration not stated)	u	u	u	-26%	u	50µM*
Cc1ccc(S(=O)(=O)c2cc3c(=O)n4ccccc4nc3n(Cc3ccco3)c2=N)cc1C	-4%	u	1%	8.9µM*	-5%	-25%
